{"source": "PubChem BioAssay AID2284345", "about": "(EPA ToxCast)", "note": "Results filed as inconclusive are left out. The source made the active and inactive calls. How the source made its calls: active means hit-call score of the fitted dose curve at least 0.9, where 1 is the maximum; inconclusive means response in the unintended direction; inactive means score below 0.9.", "data": [{"system": "zebrafish Glucocorticoid Receptor (GR), gene 553740", "assay": "ATG_zfGR_EcoTox2: Attagene TRANS-FACTORIAL EcoTox-2 HepG2 Assay for zebrafish Glucocorticoid Receptor (GR)", "method": "ATG_EcoTox2 is a cell-based, multiplexed assay created by modifying the existing Attagene TRANS-FACTORIAL system to include a panel of nuclear receptors from some or all the following species: human (Homo sapiens), african clawed frog (Xenopus laevis), rainbow trout (Oncorhynchus mykiss), japanese medaka (Oryzias latipes), and zebrafish (Danio rerio). The ECOTOX2-FACTORIAL format uses HepG2, a human liver cell line, with measurements taken at 24 hours after chemical dosing in a 24-well plate. ATG_zfGR_EcoTox2 is one of 29 assay components calculated in the ATG_EcoTox2 assay. It is designed to make measurements of mRNA induction, a form of inducible reporter, as detected with fluorescence intensity signals by Reverse transcription polymerase chain reaction (RT-PCR) and Capillary electrophoresis technology.The assay endpoint ATG_zfGR_EcoTox2 was analyzed in the positive analysis fitting direction relative to DMSO as the negative control and baseline of activity. Using a type of inducible reporter, measures of mRNA for gain-of-signal activity can be used to understand the reporter gene at the transcription factor-level as they relate to the gene for glucocorticoid receptor. Furthermore, this assay endpoint can be referred to as a primary readout, because this assay has produced multiple assay endpoints where this one serves a reporter gene function. To generalize the intended target to other relatable targets, this assay endpoint is annotated to the nuclear receptor intended target family, where the subfamily is steroidal.\nHuman liver HepG2 cells are transiently transfected with multiple reporter transcription units (MRTUs) in 6-well plates using FuGene 6 reagent (Roche; 3 ml FuGene/1 mg DNA). The MRTU constructs are regulated by a cis-regulating element (promoter). Each RTU expresses a GAL4-UAS that regulates the transcription of a nearby target reporter gene sequence. A major difference between the CIS and TRANS system is that in CIS activities of endogenous TFs are measured, whereas the TRANS assay evaluates changes in activities of exogenous, chimeric NR-Gal4 proteins. […] At the end of 24 hour incubation, total RNA was isolated using TriZol reagent (Invitrogen). The isolated RNA is then reverse-transcribed using oligo(dT) primer and Mo-MLV reverse transcriptase (Invitrogen) with DNAse I (Ambion) treatment for 30 min. The one-tenth of the produced cDNA was amplified by PCR using Taq DNA polymerase (Invitrogen) and two reporter sequence-specific primers. The PCR products were fluorescently labeled by primer extension with 6-arboxyfluorescein (6-FAM) 5'-labeled reporter sequence-specific primer (2 min at 95 C, 20 s at 68 C and 10 min at 72 C) and these products were digested with 5U of HpaI (New England Biolabs) for 2h at 37 C. The fragments were purified using Qiaquick PCR columns (Qiagen), analyzed on an ABI 3130xL genetic analyzer (Applied Biosystems) with peak positions identified by using a set of X-rhodamine (ROX)-labeled MapMarker1000 molecular weight standards (BioVentures). The raw capillary electrophoresis data was processed using Attagraph software (Attagene).", "values": [{"smiles": "CC(C)OC(=O)C(C)(C)Oc1ccc(C(=O)c2ccc(Cl)cc2)cc1", "outcome": "inactive"}, {"smiles": "CC(C)(Oc1ccc(Cl)cc1)C(=O)O", "outcome": "inactive"}, {"smiles": "CN(CCOc1ccc(CC2SC(=O)NC2=O)cc1)c1ccccn1", "note": "(configuration not stated)", "outcome": "inactive"}, {"smiles": "C[C@]12C=CC(=O)C=C1CC[C@@H]1[C@@H]2C(=O)C[C@@]2(C)[C@H]1CC[C@]2(O)C(=O)CO", "outcome": "inactive"}, {"smiles": "Cc1ccc(C)c(OCCCC(C)(C)C(=O)O)c1", "outcome": "inactive"}, {"smiles": "Cc1c(C)c2c(c(C)c1O)CCC(C)(COc1ccc(CC3SC(=O)NC3=O)cc1)O2", "note": "(configuration not stated)", "outcome": "inactive"}, {"smiles": "C[C@@H]1C[C@H]2[C@@H]3CCC4=CC(=O)C=C[C@]4(C)[C@@]3(F)[C@@H](O)C[C@]2(C)[C@@]1(O)C(=O)COP(=O)(O)O", "AC50": "4.57 nM (active)"}]}]}
